Sampled rows, rich in hits. Any-hit rate of the full collection: about 6.7%.
MCF10A rereplic = induces DNA re-replication in MCF 10a normal breast cells | MCF 10A DNA re-replication, Hoechst nuclear intensity, 48 h | Potency, µM (doses to about 46.1 µM), without a hit: at the top dose activity, positive = re-replication, hits mostly activators | 350,000 tested, 2.9% active; also: % of control where 0% means no effect; nearly all actives have a fitted effect of over 50% in size
KB-V1 cytotox = kills drug-selected multidrug resistant KB-V1 cells | KB-V1 MDR cells viability, CellTiter-Glo, 72 h | Potency, µM (doses to about 46.1 µM), usual class: cytotoxic | 400,000 tested, 3.4% active; also: % is scaled to controls: 0 for no effect and ±100 for the full control effect; nearly all actives have a fitted effect of over 60% in size
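Luminescent ATP read-out (CellTiter-Glo, 10 min) measures survival of drug-selected KB-V1 MDR cells after 72 h, 37 degrees C compound exposure. Medium: phenol-red-free DMEM, 10% FBS. Values from fitted concentration-response curves.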
PINK1 modulator = changes PINK1 expression; PINK1 immunofluorescence, high-content cytometry, 24 h; Potency, µM (top dose mostly 76.6 µM), for inactives: top-dose activation (PINK1 increase), actives largely listed as activators; 410,000 tested, 0.2% active; active = well fitted activation curve with a large enough effect; inconclusive = small, poorly fitted or top-dose-only effect; cell line not stated here; also: % of control where 0% means no effect; nearly all actives have a fitted effect of over 65% in size
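Readout is PINK1 immunofluorescence, quantified alongside mitochondrial, cell and nuclear markers by laser-scanning microplate cytometry. Cells from a stable line were exposed to compound titrations (5 concentrations) for 24 hours, with CCCP controls.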
SW480 rereplic = inducers of DNA re-replication in SW480 colon cancer cells. SW480 DNA re-replication, Hoechst DNA content imaging, 48 h. Potency, µM (titrated, usually from 46.1 µM), inactives show at the top dose re-replication activation, usual class: activators. 340,000 tested, 1.8% active. AID 624297; also: % of control where 0% means no effect; nearly all actives have a fitted effect of over 55% in size
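Image-based read-out: total Hoechst fluorescence of nuclei (405 nm excitation, 500-530 nm emission), with hits raising the fraction of high-intensity nuclei. SW480 colon cells incubated 48 hr with compounds at 37 C.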
KB-3-1 tox = KB-3-1 parental cell cytotoxicity; KB-3-1 viability, CellTiter-Glo ATP luminescence, 72 h; 400,000 tested, 1.4% active; AID 1347075; Potency, µM (series often up to 46.1 µM), most hits filed as cytotoxic; also: % is scaled to controls: 0 for no effect and ±100 for the full control effect; nearly all actives have a fitted effect of over 60% in size
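72 h, 37 °C compound treatment of KB-3-1 parental cells; CellTiter-Glo added, 10 min, luminescence read. Data corrected against DMSO-only plates and normalized before curve fitting.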
Active calls of the source: *; i = inactive; u = inconclusive; x = no result given; [ ] = another dose, or the depositor's remark. Unless noted, calls follow the shape of the dose curve; as a rule, active = well fitted curve in the direction sought with a large enough effect; inconclusive = small, poorly fitted or top-dose-only effect, or another doubt; inactive = no such curve, though single readings can be large; an effect the other way counts as inactive or inconclusive. Potency is read from the fitted curve at half-maximal effect.

SMILES | MCF10A rereplic | KB-V1 cytotox | PINK1 modulator | SW480 rereplic | KB-3-1 tox
O=C(c1ccc(CS(=O)c2cccc(Cl)c2)o1)N1CCN(c2ccccn2)CC1 (stereo not drawn) | u | u | 6.9% | 25.2% | 7.31µM*
CC(C)CC(=O)c1c[nH]c(C(=O)NCCCn2ccnc2)c1 | 13.4% | i | -0.5% | -4.0% | i
CN(C)CCNC(=O)c1ccccc1 | -3.6% | i | -1.7%[38.3 µM] | -8.5% | i
NC(N)=N/N=C/c1ccc(OCc2ccccc2)c(OCc2ccccc2)c1 | 11.6µM* | i | -3.9% | 21.2% | u
Oc1ccc(/C=N/Nc2ccc(C(F)(F)F)cn2)cc1 | -0.7% | i | -0.9% | 9.2µM* | u
Cc1ccc(C(=O)NNC(=O)C2CCN(c3ncccn3)CC2)cc1 | 4.3% | i | 1.0% | -18.0% | u
COc1cc(/C=N/OCC(=O)NC23CC4CC(CC(C4)C2)C3)ccc1OCc1ccccc1 | 20.6µM* | u | -1.1% | u | u
COc1ccc(S(=O)(=O)N2CCC(NC(=O)Nc3ccc(C)cc3)CC2)cc1 | 0.1% | 18.4µM* | -0.6% | 1.3% | i
CCOC(=O)Nc1ccc(N2CCOCC2)c(S(=O)(=O)Nc2ccc(Cl)cc2)c1 | u | u | 5.5% | 20.6µM* | i
CCOc1ccc(CNC(=O)C2CCCN(S(=O)(=O)c3ccc4c(ccn4C)c3)C2)cc1 (stereo not drawn) | x | u | 3.7% | x | i
COc1cc2nc(/C=C/c3cc(OC)c(OC)c(OC)c3)sc2cc1SC | u | 10.3µM* | 3.0% | u | 23.1µM*
CS(=O)(=O)c1ccc(C(=O)N2CCN(Cc3ccccc3)CC2)cc1 | 2.9% | i | -0.6% | -2.8% | i
CC1(C(=O)NS(=O)(=O)c2cccc(Cl)c2)CCN1C(=O)CCc1ccccc1 (stereo not drawn) | x | i | -0.3% | x | i
COc1ccc(Cl)cc1NC(=O)CN(C)CC(=O)Nc1cc(OC)c(OC)c(OC)c1 | u | i | 2.5% | u | 4.61µM*
FC(F)(F)c1cc(Oc2ccccc2)nc(-c2ccccn2)n1 | 18.2% | 14.6µM* | 0.6%[38.3 µM] | u | u
Cc1ccc(NC(=O)C(=O)NCC(c2cccnc2)N2CCN(Cc3ccccc3)CC2)cc1Cl (stereo not drawn) | x | i | 0.2% | x | i
CC(=O)c1cccc(NC(=O)CCN2C(=O)C3C4CCC(C4)C3C2=O)c1 (stereo not drawn) | 1.3% | i | 0.5% | u | i
CCCCCCCCN1C(=O)[C@H](CC(=O)NCCCOC)C[C@@]2(C(=O)OC)CCCCC=C12 | x | i | 3.1% | x | i
COc1cc(OC)cc(C(=O)Nc2nc(CC(=O)NCc3ccc(F)cc3)cs2)c1 | u | u | 12.1% | u | u
Cc1cccc(Nc2nc(N)nc(CN3CCN(c4ccccc4)CC3)n2)c1 | 0.2% | 14.6µM* | -1.6% | -7.0% | i
CCCNC(=O)c1cccc(S(=O)(=O)N2CC3(C)CC2CC(C)(C)C3)c1 (stereo not drawn) | 5.7% | 2.06µM* | -0.5% | 1.1% | i
Cc1cccc(C(=O)Nc2nc3nc(-c4ccccc4)cc(=O)n3[nH]2)c1 | x | i | 0.4% | x | i
COc1ccc(Sc2nnc(Cc3ccccc3)c3ccccc23)cc1 | 9.2µM* | u | 3.9%[38.3 µM] | u | i
O=C(/C=C/c1ccccc1Cl)c1ccccc(=O)c1O | 10.3µM* | 18.4µM* | 13.6% | 11.6µM* | 20.6µM*
C(=C\c1ccccn1)/c1ccccn1 | 8.8% | i | 0.8% | u | i
SMILES | MCF10A rereplic | KB-V1 cytotox | PINK1 modulator | SW480 rereplic | KB-3-1 tox
C=CCn1c(SCC(=O)NCCO)nc2sc(C)c(C)c2c1=O | u | i | 1.1% | -3.2% | i
O=C(Nc1nc(-c2ccccn2)cs1)c1ccco1 | u | i | 5.9% | 4.11µM* | i
Cc1ccc(NC(=O)Cc2coc3ccc(C(C)C)cc23)cc1Cl | x | 16.4µM* | 9.0% | x | u
O=C(Nc1nncs1)c1cc(S(=O)(=O)N2CCOCC2)ccc1Cl | -2.6% | i | 3.8% | 4.8% | i
O=C(NCCCn1ccnc1)c1ccc2ccccc2c1 | 5.5% | i | 0.1% | u | i
Cc1cccc(NC(=S)NC(=O)c2cccs2)n1 | 1.0% | u | 1.0%[38.3 µM] | 2.91µM* | i
Cc1cc(OC(C)C(=O)N2CCC(c3nc4ccccc4o3)CC2)ccc1Cl (stereo not drawn) | x | x | -0.3% | x | x
COCCCn1c(=N)c(C(=O)NCC2CCCO2)cc2c(=O)n3cc(C)ccc3nc21 (stereo not drawn) | x | u | 2.8% | x | i
Cc1sc2ncnc(SCC(=O)Nc3ncccc3O)c2c1C | 1.1% | u | -0.3% | -3.9% | u
O=C1c2cccc3c([N+](=O)[O-])ccc(c23)C(=O)N1c1nccs1 | 7.31µM* | u | 10.9%[38.3 µM] | 7.31µM* | u
COCc1cc(CN2CCN(C)CC2)c(O)c2ncccc12 | u | 3.66µM* | 17.2% | u | u
CCOc1ccc(CNC(=O)Cn2nc(C)c3sc4ccccc4c3c2=O)cc1 | x | i | 1.1% | x | i
Cc1ccc(S(=O)(=O)N(C)c2ccc(C(=O)NC3CCCCC3)cc2)cc1 | x | i | 2.7% | x | i
CC(=O)c1sc(NC(=O)C2(F)C(F)(F)C(F)(F)C(F)(F)C(F)(F)C2(F)F)nc1C | 9.2µM* | 7.31µM* | x | 0.4% | u
Cn1cc(-c2nc3cnc(N4CCNCC4)nc3n(C3CC3)c2=O)c2ccccc21 | x | x | 0.6% | x | x
CCC(=O)N1CCc2cc(S(=O)(=O)NCCC(=O)NC(C)c3ccccc3)ccc21 (stereo not drawn) | x | i | 1.8% | x | i
COc1ccc(NC(=O)c2c(NCc3cccs3)sc3c2CCCCC3)c(OC)c1 | x | i | 3.7% | x | i
COc1ccc(NC(=O)c2cc(S(=O)(=O)N3CCOCC3)ccc2N2CCOCC2)cc1 | 10.1% | x | 5.5% | 13.8% | x
COc1ccc(C(=O)Nc2sc3c(c2C#N)CCN(C(C)=O)C3)cc1 | 23.1µM* | u | 10.1% | 23.1µM* | 8.2µM*
O=S(=O)(Nc1cccc2ccccc12)N1CCCC1 | 8.2µM* | u | 4.2%[38.3 µM] | 4.8% | i
COc1ccc2c(=O)c3c(=O)n(Cc4ccco4)c(-c4cc(OC)c(OC)c(OC)c4)nc3oc2c1 | u | i | 6.4% | -10.1% | i
CC(NC(=O)c1ccnc(C(C)(C)C)c1)c1ccccc1 (stereo not drawn) | 5.9% | 18.4µM* | -31.6%[38.3 µM] | 10.3% | u

Screens deposited in PubChem by National Center for Advancing Translational Sciences (NCATS).
